# Test results: PubChem BioAssay (NCI)
# Several values for one entry are separate records, joined by “and”; a condition that tells them apart may be missing. Equal entries are not always repeated. This is part of a sample that, as a whole, favours compounds with a hit. Of some 83,000 tested, about 20% had one in any assay.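 Method: cells in 96-well plates; compound added at one concentration; 48 h incubation; percent growth measured; values under 10 scored active.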 Activity calls are given as the source filed them.
# Tested on: SF-295 CNS
# Assay: NCI-60 one-dose screen, 48 h (100 = growth as untreated, 0 = no growth, -100 = all killed)
# Settings: 10 µM unless noted
row,SMILES,growth
1,Cc1c(C(C)(C)O)cn2ncnc(Oc3ccc(NC(=O)Nc4ccc(Cl)c(C(F)(F)F)c4)cc3)c12,16% (inactive)
2,Cc1ccc(C(=O)N(CCCN)[C@@H](c2nc3cc(Cl)ccc3c(=O)n2Cc2ccccc2)C(C)C)cc1,-60.4% (active)
3,O=c1ccc2nc(-c3ccccn3)nn(-c3ccccc3)c-2c1,96.3% (inactive)
4,COc1ccc(-c2ccc(-c3ccc(C(=N)N)cn3)o2)cc1Cl,73.6% (inactive)
5,Cc1ccc(Nc2nc(-c3cc(O)c(C)c(C)c3O)cs2)cc1,101% (inactive)
6,COC(=O)/C=C1/SC(N2N=C(c3cccs3)CC2c2ccc(F)cc2)=NC1=O (stereo unspecified),91.4% (inactive)
7,COC(=O)c1[nH]nc(OC)c1C1(C(C#N)c2nc3ccccc3s2)CCCc2ccccc21 (stereo unspecified),97.5% (inactive)
8,CCOC(=O)c1c(-c2ccc(C)cc2)c(C#N)c(=O)n(-c2cccc(C(F)(F)F)c2)c1N,100% (inactive)
9,COc1cc2nc3cc([N+](=O)[O-])ccc3c(NCCNCC(C)(C)O)c2cc1OC,16.4% (inactive)
10,Cc1ccc(C(=O)Nc2ccc(CN3CCN(C)CC3)c(C(F)(F)F)c2)cc1C#Cc1cnc(N)cc1C#N,-68.1% (active)
11,OCCN1CCN(CC/C=C2\c3ccccc3Sc3ccc(Cl)cc32)CC1,47.6% (inactive) and 31% (inactive)
12,CCCCCCNC(=O)Oc1ccc(/C(=C(/CC)Cc2ccccc2)c2ccc(OCCCN(C)C)cc2)cc1,116% (inactive)
13,O=c1cc(N/N=C/c2ccc(F)cc2)c2cc(Cl)ccc2[nH]1,100% (inactive)
14,O=C(Nc1ccccc1C(=O)N/N=C(\c1ccccc1)c1ccccn1)c1ccccc1,17.9% (inactive)
15,FC(F)(F)Sc1ccc(/C=C/c2cc(/C=C/c3ccc(SC(F)(F)F)cc3)n(-c3ccccc3)n2)cc1,96.6% (inactive)
16,Cc1ccc(-c2nc3nc(-c4ccc(Cl)cc4)nc(N4CCCNCC4)c3o2)cc1,85.3% (inactive)
17,CN1CCN(c2ccc(/C=C/C(=O)c3ccc(O)cc3)cc2)CC1,95.1% (inactive)
18,COc1ccc(/C(C)=C(\c2ccc(OCCN3CCOCC3)cc2)c2ccc(OC(=O)C3CCCCC3)cc2)cc1,103% (inactive)
19,CS(=O)(=O)Nc1cc(-c2ccc3ncnc(Nc4ccc(F)c(Cl)c4)c3c2)cnc1Cl,-17.5% (active)

row,SMILES,growth
1,CCOc1ccc(C(=O)Cc2ccccc2)cc1,121% (inactive) and 89.3% (inactive)
2,CCCc1cc(C(N)=S)ccn1,99.1% (inactive)
3,COc1ccc(-c2ccc(-c3ccc(C(=N)N)cn3)s2)cc1Cl,-80.9% (active)
4,Nc1nc(CSc2n[nH]c(N)n2)nc(Nc2ccccc2)n1,97.6% (inactive)
5,COC(=O)c1nc(-c2ccccc2)oc1S(=O)(=O)N(C)CCO,104% (inactive)
6,Nc1nc(Cl)nc2c1ncn2C1OC(CO)C(O)C1O (stereo unspecified),102% (inactive) and 103% (inactive)
7,Cc1ccc(NC(=O)c2sc3nc(C)c(C(=O)c4ccccc4)cc3c2N)cc1,73.1% (inactive)
8,O=Nc1ccc(NO)c2ccccc12,99.3% (inactive) and 121% (inactive)
9,N=C1/C(=C2\NC3C=CC=CC3S2)C(c2ccc(Cl)cc2)C2C(=O)N(c3ccccc3)C(=S)N12 (stereo unspecified),103% (inactive)
10,COc1cccc(C2C(C#N)=C(N)Oc3cc(OCCCCCC[P+](c4ccccc4)(c4ccccc4)c4ccccc4)ccc32)c1 (stereo unspecified),-41.4% (active)
11,C=C1CC[C@@H]2[C@](C)(COC(C)=O)[C@H](OC(C)=O)CC[C@@]2(C)[C@@H]1CC(Nc1ccc(S(=O)(=O)Nc2nccs2)cc1)C1=CCOC1=O (stereo partly specified),73% (inactive)
12,CCNC(=O)Oc1ccc(/C(=C(/C)Cc2ccc(OC)cc2)c2ccc(OCCN(CC)CC)cc2)cc1,40.8% (inactive)
13,O=C1OCC2=C1C(c1cccc(C(F)(F)F)c1)c1cc3c(cc1N2CCO)CCC3 (stereo unspecified),1.03% (active)
14,O=C(Nc1ccc2ccccc2c1)c1cc2ccccc2cc1O,128% (inactive)
15,CCOC(=O)c1nnn(Cc2cc(=O)oc3c2ccc2ccccc23)c1C,98.8% (inactive)
16,CCC(=O)Oc1cc(Cl)c(Cl)cc1Cl,96% (inactive)
17,COc1ccc(C(=O)c2ccc(OC)c(OC)c2OC)cc1,13.2% (inactive) and -15.2% (active)
18,Cn1cc(-c2nonc2-c2cn(C)c3ccc(Br)cc23)c2ccccc21,16.4% (inactive)
19,CC(C)(C)c1cc(NC(=O)Nc2ccc(-c3cn4c(n3)sc3cc(OCCN5CCOCC5)ccc34)cc2)no1,-58.7% (active) and 16.4% (inactive)

# Tested on: SF-539 CNS
# Assay: as above
# Settings: 10 µM unless noted
row,SMILES,growth
1,Cc1c(C(C)(C)O)cn2ncnc(Oc3ccc(NC(=O)Nc4ccc(Cl)c(C(F)(F)F)c4)cc3)c12,25.9% (inactive)
2,Cc1ccc(C(=O)N(CCCN)[C@@H](c2nc3cc(Cl)ccc3c(=O)n2Cc2ccccc2)C(C)C)cc1,-75.2% (active)
3,O=c1ccc2nc(-c3ccccn3)nn(-c3ccccc3)c-2c1,103% (inactive)
4,COc1ccc(-c2ccc(-c3ccc(C(=N)N)cn3)o2)cc1Cl,33% (inactive)
5,Cc1ccc(Nc2nc(-c3cc(O)c(C)c(C)c3O)cs2)cc1,96.6% (inactive)
6,COC(=O)/C=C1/SC(N2N=C(c3cccs3)CC2c2ccc(F)cc2)=NC1=O (stereo unspecified),91.6% (inactive)
7,COC(=O)c1[nH]nc(OC)c1C1(C(C#N)c2nc3ccccc3s2)CCCc2ccccc21 (stereo unspecified),106% (inactive)
8,CCOC(=O)c1c(-c2ccc(C)cc2)c(C#N)c(=O)n(-c2cccc(C(F)(F)F)c2)c1N,97.2% (inactive)
9,COc1cc2nc3cc([N+](=O)[O-])ccc3c(NCCNCC(C)(C)O)c2cc1OC,-20.8% (active)
10,Cc1ccc(C(=O)Nc2ccc(CN3CCN(C)CC3)c(C(F)(F)F)c2)cc1C#Cc1cnc(N)cc1C#N,-94.8% (active)
11,OCCN1CCN(CC/C=C2\c3ccccc3Sc3ccc(Cl)cc32)CC1,31.8% (inactive) and 59.7% (inactive)
12,CCCCCCNC(=O)Oc1ccc(/C(=C(/CC)Cc2ccccc2)c2ccc(OCCCN(C)C)cc2)cc1,99.1% (inactive)
13,O=c1cc(N/N=C/c2ccc(F)cc2)c2cc(Cl)ccc2[nH]1,104% (inactive)
14,O=C(Nc1ccccc1C(=O)N/N=C(\c1ccccc1)c1ccccn1)c1ccccc1,8.36% (active)
15,FC(F)(F)Sc1ccc(/C=C/c2cc(/C=C/c3ccc(SC(F)(F)F)cc3)n(-c3ccccc3)n2)cc1,98.1% (inactive)
16,Cc1ccc(-c2nc3nc(-c4ccc(Cl)cc4)nc(N4CCCNCC4)c3o2)cc1,-96.1% (active)
17,CN1CCN(c2ccc(/C=C/C(=O)c3ccc(O)cc3)cc2)CC1,91.9% (inactive)
18,COc1ccc(/C(C)=C(\c2ccc(OCCN3CCOCC3)cc2)c2ccc(OC(=O)C3CCCCC3)cc2)cc1,94.7% (inactive)
19,CS(=O)(=O)Nc1cc(-c2ccc3ncnc(Nc4ccc(F)c(Cl)c4)c3c2)cnc1Cl,6.35% (active)

row,SMILES,growth
1,CCOc1ccc(C(=O)Cc2ccccc2)cc1,101% (inactive) and 116% (inactive)
2,CCCc1cc(C(N)=S)ccn1,100% (inactive)
3,COc1ccc(-c2ccc(-c3ccc(C(=N)N)cn3)s2)cc1Cl,-93.5% (active)
4,Nc1nc(CSc2n[nH]c(N)n2)nc(Nc2ccccc2)n1,102% (inactive)
5,COC(=O)c1nc(-c2ccccc2)oc1S(=O)(=O)N(C)CCO,68.7% (inactive)
6,Nc1nc(Cl)nc2c1ncn2C1OC(CO)C(O)C1O (stereo unspecified),91.7% (inactive) and 111% (inactive)
7,Cc1ccc(NC(=O)c2sc3nc(C)c(C(=O)c4ccccc4)cc3c2N)cc1,94.8% (inactive)
8,O=Nc1ccc(NO)c2ccccc12,96.8% (inactive) and 109% (inactive)
9,N=C1/C(=C2\NC3C=CC=CC3S2)C(c2ccc(Cl)cc2)C2C(=O)N(c3ccccc3)C(=S)N12 (stereo unspecified),99.4% (inactive)
10,COc1cccc(C2C(C#N)=C(N)Oc3cc(OCCCCCC[P+](c4ccccc4)(c4ccccc4)c4ccccc4)ccc32)c1 (stereo unspecified),-58.1% (active)
11,C=C1CC[C@@H]2[C@](C)(COC(C)=O)[C@H](OC(C)=O)CC[C@@]2(C)[C@@H]1CC(Nc1ccc(S(=O)(=O)Nc2nccs2)cc1)C1=CCOC1=O (stereo partly specified),-67.1% (active)
12,CCNC(=O)Oc1ccc(/C(=C(/C)Cc2ccc(OC)cc2)c2ccc(OCCN(CC)CC)cc2)cc1,74.5% (inactive)
13,O=C1OCC2=C1C(c1cccc(C(F)(F)F)c1)c1cc3c(cc1N2CCO)CCC3 (stereo unspecified),-15.6% (active)
14,O=C(Nc1ccc2ccccc2c1)c1cc2ccccc2cc1O,105% (inactive)
15,CCOC(=O)c1nnn(Cc2cc(=O)oc3c2ccc2ccccc23)c1C,98.8% (inactive)
16,CCC(=O)Oc1cc(Cl)c(Cl)cc1Cl,97.1% (inactive)
17,COc1ccc(C(=O)c2ccc(OC)c(OC)c2OC)cc1,9.19% (active) and -30.5% (active)
18,Cn1cc(-c2nonc2-c2cn(C)c3ccc(Br)cc23)c2ccccc21,-0.366% (active)
19,CC(C)(C)c1cc(NC(=O)Nc2ccc(-c3cn4c(n3)sc3cc(OCCN5CCOCC5)ccc34)cc2)no1,-83.3% (active) and 13.6% (inactive)
